Assay outcomes from PubChem.
Compounds with a hit are over-represented: about 1.3% of the library has one in this group of screens.
Pin1 inhibitor: blocks the human prolyl isomerase Pin1; actives 0.009% (n = 390,000); Potency, µM (top dose mostly 115 µM), for inactives: top-dose activity, negative = inhibition, usual class: inhibitors; Q13526; Pin1 FP peptide displacement, HiFluor488, 10 min; active = well fitted inhibition curve with a large enough effect in the polarisation, with a control signal flat, not every such curve was filed as active; inconclusive = small, poorly fitted or top-dose-only effect, or effect the other way, or a change in a side signal; inactive = no such curve, though single readings can be large or run the other way; the % refers to the polarisation; also: potency is read from the fitted curve at half-maximal effect
Target sequence (Q13526 whole entry, looked up): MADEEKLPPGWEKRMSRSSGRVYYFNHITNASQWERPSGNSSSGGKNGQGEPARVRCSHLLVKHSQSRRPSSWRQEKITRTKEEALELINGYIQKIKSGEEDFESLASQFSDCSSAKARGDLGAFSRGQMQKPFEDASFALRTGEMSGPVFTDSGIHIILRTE
GCN5L2 inh: blocks human GCN5L2 histone acetyltransferase. Q92830. GCN5L2 HAT assay, ThioGlo1 CoA-SH fluorescence. Potency, µM (highest dose often 58.9 µM), for the others: top-dose activity change, negative = inhibition, actives largely listed as inhibitors. actives 0.21% (n = 390,000). AID 504327; also: potency is read from the fitted curve at half-maximal effect
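GCN5L2 (20 nM) in 50mM HEPES pH 7.5, 0.1mM EDTA, 0.01% Tween-20 preincubated 15 min with compounds at room temperature. Reaction started with H3(1-25) 75uM, acetyl-CoA 70uM, ThioGlo1 50uM; CoA-thiol fluorescence (Ex340/Em540) read at 0 and 20 min.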
TrxR1 inh: inhibitors of rat thioredoxin reductase 1. actives 1% (n = 390,000). Potency, µM (highest dose often 114 µM), inactives show at the top dose activity change, negative = inhibition, actives largely listed as inhibitors. O89049. recombinant rTrxR1, NADPH fluorescence consumption, selenite substrate. AID 588453; also: potency is read from the fitted curve at half-maximal effect; nearly all actives have a fitted effect of over 65% in size
Target sequence (O89049 whole entry, looked up): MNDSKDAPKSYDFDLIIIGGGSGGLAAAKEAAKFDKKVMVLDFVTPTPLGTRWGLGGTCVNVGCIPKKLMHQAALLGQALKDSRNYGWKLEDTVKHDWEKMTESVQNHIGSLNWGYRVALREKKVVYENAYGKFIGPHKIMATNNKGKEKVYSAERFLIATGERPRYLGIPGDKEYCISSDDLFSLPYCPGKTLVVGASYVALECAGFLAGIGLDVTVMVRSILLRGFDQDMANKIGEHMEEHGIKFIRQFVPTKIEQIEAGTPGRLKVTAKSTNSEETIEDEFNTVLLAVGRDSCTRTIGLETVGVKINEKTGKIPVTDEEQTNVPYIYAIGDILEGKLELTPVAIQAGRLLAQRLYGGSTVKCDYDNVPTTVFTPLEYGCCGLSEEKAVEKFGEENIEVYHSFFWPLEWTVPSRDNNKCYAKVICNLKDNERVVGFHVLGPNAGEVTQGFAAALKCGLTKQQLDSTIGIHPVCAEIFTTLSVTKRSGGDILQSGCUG
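Rat TrxR1 (90 nM in the dispensed reagent) was pre-reduced with 400 uM NADPH for 5 min at room temperature, then incubated with compound for 15 min. After 400 uM selenite was added, NADPH fluorescence (Ex 340/Em 450 nm) was followed for 8 min.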
GALK inhibitor: blocks human galactokinase activity; Purified GALK, Kinase-Glo residual ATP luminescence; Potency, µM (titrated, usually from 57.5 µM), inactives show at the top dose activity change, negative = inhibition, actives largely listed as inhibitors; actives 0.007% (n = 270,000); AID 1868; also: potency is read from the fitted curve at half-maximal effect
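Compounds were pin-transferred into ATP buffer (35 uM final), then GALK plus galactose (5 nM, 100 uM final) was added. After 1 h at room temperature, Kinase-Glo Plus was added and luminescence read after 10 min.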
TrxR1 substrate: rat thioredoxin reductase 1 substrate activity. O89049. purified TrxR1 substrate turnover, NADPH consumption readout. AID 588456. actives 0.01% (n = 390,000). Potency, µM (doses to about 114 µM), for the others: top-dose activity change, negative = substrate turnover; also: potency is read from the fitted curve at half-maximal effect; nearly all actives have a fitted effect of over 50% in size
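Rat TrxR1, dispensed at 90 nM, was prereduced with 400 uM NADPH (final) for 5 min at ~22 deg C, then incubated with compound 15 min before 400 uM selenite. A first-read NADPH fluorescence drop versus no-compound background flagged substrates.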
Giardia killer: kills Giardia lamblia; AID 540267; actives 0.15% (n = 340,000); Giardia lamblia trophozoite viability; activity change, % at 7.66 µM, hits read low; in the data active = activity change below about -80%; inconclusive = between about -30% and that limit;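 also: parasites exposed to compound for two days anaerobically before the ATP read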
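Each well holds 100 Giardia trophozoites and compound. After two days (48 hrs) at 37 deg C in anaerobic conditions, ATP is quantified by luminescence.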
* marks the source's active call; other numbers are inactive results; u = inconclusive; x = no result shown; ! = not active in a repeat; [ ] = another dose, or the depositor's remark. Unless noted, calls follow the shape of the dose curve; as a rule, active = well fitted curve in the direction sought with a large enough effect; inconclusive = small, poorly fitted or top-dose-only effect, or another doubt; inactive = no such curve, though single readings can be large; an effect the other way counts as inactive or inconclusive. % is scaled to controls: 0 for no effect and ±100 for the full control effect.

SMILES	Pin1 inhibitor	GCN5L2 inh	TrxR1 inh	GALK inhibitor	TrxR1 substrate	Giardia killer
CCOC(=O)C1=C(O)c2ccccc2C(=O)/C1=C\c1ccc(C)cc1	-10.2%	-9.4%	11.2µM*	-0.9%	-18.2%	-2.6
COc1cc2ncnc(N3CCN(C(=O)Nc4ccc(Oc5ccccc5)cc4)CC3)c2cc1OC	x	x	3.0%	x	-2.5%	x
Nc1c(S(=O)(=O)O)cc(Nc2ccc(Cl)cc2)c2c1C(=O)c1ccccc1C2=O	x	28.2µM*	x	x	x	x
CC(C)CCn1c(=O)c2sccc2n2c(CCCC(=O)NC(C)c3ccccc3)nnc12 (stereo not given)	-4.2%	-9.3%	10.4%	x	2.4%	x
CC(C)Cc1nnc(NS(=O)(=O)c2ccc([N+](=O)[O-])cc2)s1	3.5%	u	7.8%[57.1 µM]	-0.5%	-10.5%	-0.9
O=C(Nc1cccc2cccnc12)OC(Cl)(Cl)Cl	61.0%	x	-21.2%	x	0.8%	10.3
N#Cc1cccc(OC2=NS(=O)(=O)c3ccccc32)c1	0.0%	x	x	x	x	x
Nc1ncnc(Sc2ncccn2)c1[N+](=O)[O-]	-1.9%	-8.5%	1.41µM*	2.3%	-0.8%	1.4
COc1ccc(NC(=O)CSc2ccc3c4c(cccc24)C(=O)c2ccccc2-3)cc1	u	22.4µM*	7.5%	1.1%	-2.4%	-5.2
C=C1c2cccc(O)c2C(O)=C2C(=O)[C@]3(O)C(O)=C(C(N)=O)C(=O)[C@@H](N(C)C)[C@@H]3[C@@H](O)[C@H]12	x	-11.7%	-30.4%	3.0%	-11.2%	-14.9
Cc1ccc2oc(=O)n(Cc3ccccc3)c2c1	-5.9%	-26.0%	16.8%	-2.7%	5.5%	31.1
Cc1nc2scc(-c3ccccc3)c2c(=O)n1N	-1.4%	3.7%	-1.9%	-0.5%	-7.7%	4.4
Cc1ccccc1CN1Cc2cccc3c2[C@H](C=CC3)CC1=O	x	x	4.1%	x	5.0%	x
COc1ccc(C(NC(=O)/C=C/c2ccco2)c2ccc(OC)c(OC)c2)cc1 (stereo not given)	u	4.5%	50.1µM*	-0.3%	-8.4%	-1.1
CC(C)(C)CC(C)(C)N=C1Nc2ccc(Cl)cc2NC12C[C@H]1CCC(=O)N3CC[C@@H](C2)[C@@H]13 (stereo not given in full)	x	x	-7.9%	x	-11.4%	x
Cc1cccc(NC(=O)CSc2nnc(-c3ccco3)c(-c3ccco3)n2)c1	u	-3.3%	8.91µM*	-1.2%	-4.9%	22.4
CN(C)C1CCC(CC2CCc3ccccc32)CC1 (stereo not given)	x	x	11.5%	x	9.0%	x
O=C(Nc1ccccc1)Nc1ncc([N+](=O)[O-])s1	19.8%	-2.3%	-20.3%	-0.2%	-22.3%	u
O=C1S/C(=C\c2ccc(N3CCOCC3)o2)C(=O)N1Cc1c(F)cccc1Cl	u	u	2.51µM*	-1.7%	4.5%[57.1 µM]	6.0
CCOc1ccc(CC(=O)C2C(=O)CCCC2=O)cc1OCC	u	-15.2%	28.2µM*	-1.2%	3.2%[57.1 µM]	-2.8
CCOc1ccc(C(=O)NC(=S)Nc2ncccc2C)cc1[N+](=O)[O-]	-1.9%	-0.2%	4.7%	0.1%	-1.7%	-0.8
Cc1c2oc3c(C)ccc(C(=O)N[C@@H]4C(=O)N[C@@H](C(C)C)C(=O)N5CCC[C@@H]5C(=O)N(C)CC(=O)N(C)[C@@H](C(C)C)C(=O)O[C@H]4C)c3nc-2c(C(=O)N[C@@H]2C(=O)N[C@@H](C(C)C)C(=O)N3CCC[C@@H]3C(=O)N(C)CC(=O)N(C)[C@@H](C(C)C)C(=O)O[C@H]2C)c(N)c1=O	x	-12.4%	x	x	x	x
Fc1ccc(C(c2ccc(F)cc2)N2CCN(C/C=C\c3ccccc3)CC2)cc1	x	11.2µM*	x	x	x	x
O=C1CC(Sc2nnnn2-c2ccccc2)C(=O)N1c1cccc(Cl)c1 (stereo not given)	13.4%	0.2%	31.6µM*	0.5%	-0.6%	-8.9
O=[N+]([O-])c1nn(-c2ccc3c(c2)OCCO3)n(O)c1=NCc1ccccc1Cl	u	-15.5%	39.2%[57.1 µM]	0.0%	14.5%[57.1 µM]	u
SMILES	Pin1 inhibitor	GCN5L2 inh	TrxR1 inh	GALK inhibitor	TrxR1 substrate	Giardia killer
COc1ccc(Br)cc1S(=O)(=O)N1CCN(S(=O)(=O)c2ccc3c(c2)OCCO3)CC1	13.9%	x	x	x	x	x
Cc1cccc(OCC(=O)NN2C(=O)C3C4C=CC(O4)C3C2=O)c1 (stereo not given)	-1.4%	3.5%	7.3%[57.1 µM]	-0.2%	2.8%[57.1 µM]	5.2
CCOc1ccccc1NC(=O)c1nc(S(=O)(=O)Cc2cccc(C)c2)ncc1Cl	10.5%	-5.7%	7.08µM*	1.2%	-9.4%	27.3
COc1ccc(C2NC(=O)NC(O)(C(F)(F)F)C2C(=O)c2ccccc2)cc1OC (stereo not given)	0.6%	-1.0%	28.2µM*	2.3%	-3.7%	-9.8
CCCCN(C)c1nc(-c2ccco2)c2c(c1C#N)CC(C)(C)OC2	u	-27.4%	3.55µM*	1.2%	-4.2%	4.8
COCCCNC(=O)c1c(NC(=O)c2nc(S(C)(=O)=O)ncc2Cl)sc2c1CCCC2	22.6%	8.8%	1.78µM*	x	6.2%	x
CC(C)(C)OC(=O)NCc1nnc(-c2cc3ccccc3[nH]2)o1	3.1%	x	x	x	x	x
COC(=O)c1ccc(C2Nc3cccc4cccc(c34)N2)cc1	-4.8%	-0.4%	9.9%[57.1 µM]	0.5%	3.5%[57.1 µM]	-11.6
O=C(c1ccccc1)N1CCN(c2nc(-c3ccc(Br)cc3)cs2)CC1	12.7%	x	x	x	x	x
Cc1ncc([N+](=O)[O-])n1CCOC(=O)Nc1ccc([N+](=O)[O-])cc1	3.3%	-4.0%	2.4%[57.1 µM]	0.2%	6.9%	-83.5*
Nc1ccc(O)cc1	x	x	14.1µM*	x	u	-13.7
CCC1Sc2ccc(S(=O)(=O)CCC(=O)NCc3ccc(C)o3)cc2NC1=O (stereo not given)	-5.3%	-3.2%	50.1µM*	-2.1%	-2.7%	2.4
O=C(CSc1nc2nc(-c3cccs3)cc(C(F)(F)F)c2c(=O)[nH]1)C(F)(F)F	0.2%	u	35.5µM*	3.3%	609.0%	2.7
COc1cc(OC)cc(C(=O)Nc2cc(NC(=O)c3ccco3)ccc2OC)c1	0.2%	-3.0%	0.8%[57.1 µM]	6.4%	12.6%[57.1 µM]	10.5
CCCCNc1nc(C#N)nc(Nc2ccccc2)n1	-9.8%	x	x	x	x	x
COc1ccc(N(C(=O)CCl)C(C(=O)NCCc2ccccc2)c2cccs2)cc1 (stereo not given)	-6.9%	3.1%	11.2µM*	1.1%	1.3%	5.9
CCC1=C[C@@H]2CN(C1)Cc1c([nH]c3ccccc13)[C@@](C(=O)OC)(c1cc3c(cc1OC)N(C)[C@H]1[C@@](O)(C(=O)OC)[C@H](OC(C)=O)[C@]4(CC)C=CCN5CC[C@]31[C@@H]54)C2	x	32.0%	28.2µM*	x	3.6%	x
CNc1ccc(Br)cc(C(=O)/C=C/c2ccc3c(c2)OCO3)c1=O	u	0.4%	14.1µM*	-6.0%	-9.7%	-7.2
COc1ccc(C(C#N)N2CCC(c3ccccc3)=N2)cc1OC (stereo not given)	1.2%	-2.0%	3.16µM*	-0.6%	3.3%[57.1 µM]	-5.1
Cc1ccc(-c2ccc(/C=C3\C(=O)ON=C3c3ccccc3)o2)c([N+](=O)[O-])c1	x	u	11.2µM*	-8.5%	-8.1%[57.1 µM]	0.2
Cn1nnnc1Sc1ncnc2scc(-c3ccccc3F)c12	-7.8%	x	x	x	x	x
